From PubChem
eLon inh – E. coli protease La inhibition; P0A9M0; purified E. coli Lon protease, fluorescence polarization; inhibition, % at 7.94 µM; 360,000 tested, 0.42% active; AID 602123; in the data active = inhibition above about 13%, passing the limit was not always enough;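 note: 0% = enzyme with probe and DMSO and 100% = no enzyme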
EBV gp42 block – EBV gp42 inhibition | Q1HVG2 | Fluorescence polarization binding assay, mP read-out | inhibition, % (tested at 21.74 µM) | 220,000 tested, 0.42% active | AID 1085; in the data active = inhibition above about 50%
Target sequence (Q1HVG2 whole entry, looked up): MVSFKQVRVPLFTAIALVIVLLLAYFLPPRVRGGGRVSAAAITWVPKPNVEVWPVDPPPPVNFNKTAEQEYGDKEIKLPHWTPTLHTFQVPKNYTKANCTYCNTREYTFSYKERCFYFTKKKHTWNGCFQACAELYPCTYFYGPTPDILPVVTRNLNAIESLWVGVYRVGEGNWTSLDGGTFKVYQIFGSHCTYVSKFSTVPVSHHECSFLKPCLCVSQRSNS
MEX-5 binding – C. elegans MEX-5 TCR-2 RNA binding activity | Q9XUB2 | MEX-5/FITC-TCR2 RNA binding, fluorescence polarization; active compounds read low | activity score (negative = inhibition of binding), % at 10 µM | 300,000 tested, 0.38% active;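 active = inhibition past about -25% in most replicates, and total fluorescence under double the plate's negative control median, limit read from the data; inconclusive = replicates evenly split on the limit, or fluorescence at least double controls; inactive = too little inhibition in most replicates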;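 note: 0% = DMSO and -100% = 5 µM competing unlabeled TCR2 RNA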
Target sequence (Q9XUB2 whole entry, looked up): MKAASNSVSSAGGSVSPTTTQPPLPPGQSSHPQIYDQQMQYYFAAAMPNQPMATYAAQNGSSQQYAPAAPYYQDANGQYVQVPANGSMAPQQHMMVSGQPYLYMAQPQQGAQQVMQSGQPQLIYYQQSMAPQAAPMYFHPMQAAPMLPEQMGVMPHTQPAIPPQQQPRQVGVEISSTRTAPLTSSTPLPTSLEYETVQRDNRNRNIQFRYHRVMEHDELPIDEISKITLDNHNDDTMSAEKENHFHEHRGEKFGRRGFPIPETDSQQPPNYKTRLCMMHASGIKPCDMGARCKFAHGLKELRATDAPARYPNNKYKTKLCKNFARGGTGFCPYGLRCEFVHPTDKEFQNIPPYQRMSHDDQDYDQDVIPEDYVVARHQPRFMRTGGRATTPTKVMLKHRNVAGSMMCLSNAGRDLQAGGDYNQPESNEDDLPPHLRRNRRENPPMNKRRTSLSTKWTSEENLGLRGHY
MCL1 BIM primary – MCL1-BIM-BH3 interaction inhibition (human) | inhibition, % at 10.9 µM | AID 2057 | 320,000 tested, 0.68% active | Q07820 | GST-MCL1 / FITC-Bim-BH3 fluorescence polarization;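 active = inhibition above the mean inhibition of all tested compounds plus 3 SD, set per campaign, cut at about 40% in these data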;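 note: 0% = DMSO wells and 100% = unlabeled Bim-BH3 peptide control; higher means more loss of mP so more displacement of Bim peptide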
BCLXL inh – Bcl-xL (human) inhibition | 320,000 tested, 0.7% active | AID 2129 | GST-Bcl-xL / FITC-Bim BH3 peptide fluorescence polarization | inhibition, % at 10.9 µM;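 active = inhibition above the mean of all tested compounds plus 3 SD, cutoff set per campaign, cut at about 30% in these data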;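 note: 0% = DMSO wells and 100% = unlabeled Bim-BH3 peptide competitor; inhibitors lower millipolarization by displacing the labeled peptide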
GLD-1 TGE inh – GLD-1-TGE RNA interaction inhibition (C. elegans); Q17339; purified GLD-1 + fluorescein TGE RNA, fluorescence polarization; inhibition, % at 5.96 µM; 320,000 tested, 0.44% active; AID 2280;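 active = percent inhibition above a per-plate cutoff, the plate mean of test compounds plus 3 SD, cut at about 30% in these data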;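 note: 0% = DMSO wells with GLD-1 and probe and 100% = wells lacking GLD-1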
BCLXL inh confirm – counter-screen for MCL1 inhibitors: confirmation of human Bcl-xL inhibitors; shares compounds with MCL1 BIM primary; GST-Bcl-xL / FITC-Bim BH3 peptide FP binding; 1,700 tested, 54% active; inhibition, % at 10.9 µM;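 active = inhibition above a cutoff equal to the mean inhibition of all tested compounds plus 3 SD, cut at about 30% in these data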;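 note: 0% = DMSO wells and 100% = unlabeled Bim BH3 control peptide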
MCL1 inh confirm – confirmation of human MCL1 and BIM-BH3 interaction inhibitors | shares compounds with MCL1 BIM primary | GST-MCL1 / FITC-Bim-BH3 fluorescence polarization | inhibition, % at 10.9 µM | 1,700 tested, 61% active | AID 2168;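 active = inhibition above the average of all tested compounds plus 3 SD, cut at about 40% in these data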;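 note: 0% = DMSO wells and 100% = unlabeled Bim-BH3 control peptide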
* hit, by the source's call; i = inactive; ? = inconclusive; · = no result given; + = active, no number. Most compounds without a hit are left out; they make up all but 1.4% or so of the library.

SMILES | eLon inh | EBV gp42 block | MEX-5 binding | MCL1 BIM primary | BCLXL inh | GLD-1 TGE inh | BCLXL inh confirm | MCL1 inh confirm
Cc1ccc(S(=O)(=O)NCc2ccc(C(=O)NC3CCC(O)CC3)cc2)cc1C (centres undefined) | -12 | · | · | 5 | 2 | 1 | · | ·
O=C1/C(=C/c2cccc(F)c2)CSc2sccc21 | 2 | -4 | -1 | 2 | 3 | 6 | · | ·
COc1cccc(NC(=O)COC(=O)c2ccccc2F)c1 | 0 | -9 | 1 | -2 | -3 | 0 | · | ·
N#CCc1cnc2ccccc2n1 | 3 | -6 | -2 | 76* | 82* | 60* | 7 | 2
O=C(COc1cccc(F)c1)Nc1nc(-c2cccnc2)cs1 | -8 | · | · | 9 | 8 | 1 | · | ·
COc1ccc(/C=c2\s/c(=C/C(=O)c3ccc(C)cc3)[nH]c2=O)c(OC)c1 | i | 12 | -18 | 105* | 103* | -36 | 88* | 97*
C/C(=N\NC(=O)c1cccc(F)c1)c1ccc(NC(=O)Cc2ccccc2)cc1 | -7 | · | · | · | · | · | · | ·
N#Cc1ccc(CCc2ccccc2)[nH]c1=O | -14 | · | · | · | · | · | · | ·
CCOc1ccc(C=Nc2cccc3ncccc23)cc1 | -4 | -12 | 1 | 9 | 4 | 1 | · | ·
CSCC(C)N1CCC(n2nccc2NC(=O)CCCc2ccccc2)CC1 (centres undefined) | 3 | · | -64* | 108* | 99* | 45* | 99* | 119*
Cc1cccc(NC(=O)CNC(=O)CCc2nc3sc4c(c3c(=O)[nH]2)CCCC4)c1C | -66 | · | -6 | 43* | 22 | -11 | 34* | 67*
Cc1ccc(NC(=O)COC(=O)C2CCC2)cc1S(=O)(=O)N1CCOCC1 | -4 | · | · | · | · | 6 | · | ·
C=CCn1c(SCC(=O)c2ccc(O)c(O)c2)nnc1-c1cccnc1 | 1 | 10 | -3 | 41* | 9 | 4 | 12 | 47*
COc1ccc2oc(C(=O)OC(C)C(=O)NCc3ccccc3)c(C)c2c1 (centres undefined) | -6 | · | -1 | 44* | -8 | 0 | 6 | 2
COC(CNC(=O)c1ccc2c3c(onc13)-c1ccccc1C2=O)OC | 31 | 190* | ? | + | + | + | + | +
CCCCn1c(SCC(=O)NCc2ccco2)nc2cc(S(N)(=O)=O)ccc21 | 9 | -9 | 2 | 41* | -8 | -1 | 4 | 12
O=C1/C(=C/c2ccccc2)Nc2ccccc21 | 0 | -22 | 4 | 57* | 64* | -52 | 56* | 82*
CCn1cc([N+](=O)[O-])c(C(=O)Nc2ccn(C34CC5CC(CC(C5)C3)C4)n2)n1 | 8 | -4 | 3 | 2 | 2 | 5 | · | ·
COc1cc(C2C(C#N)=C(N)Oc3n[nH]c(-c4cccnc4)c32)ccc1OCC(N)=O (centres undefined) | -7 | 7 | -2 | 2 | 3 | 2 | · | ·
Oc1cc2c(cc1O)[C@H]1c3ccc(O)c(O)c3OC[C@@]1(O)C2 | 0 | · | · | 57* | 28 | 24 | 76* | 108*
Cc1onc(-c2ccccc2Cl)c1C(=O)NCc1ccco1 | -13 | 19 | -3 | 66* | 24 | 2 | 28 | 65*
CCC(=O)Nc1sccc1C(=O)OC | -3 | -8 | -4 | 3 | 4 | 4 | · | ·
COc1ccc(-n2ncc3c2CC(C)(C)CC3NC(=O)c2cn[nH]c2)cc1 (centres undefined) | -10 | · | -1 | · | · | · | · | ·
COc1ccc(/C=C/C2=CC(C)(C)NC(=S)N2)cc1 | 6 | -10 | -1 | -2 | -4 | -3 | · | ·
CCCCOc1ccc(C2OC34CCCCC3C(C#N)(C#N)C2(C#N)C(=N)O4)cc1 (centres undefined) | 27 | -1 | · | 166* | 137* | 92* | 52* | 68*
SMILES | eLon inh | EBV gp42 block | MEX-5 binding | MCL1 BIM primary | BCLXL inh | GLD-1 TGE inh | BCLXL inh confirm | MCL1 inh confirm
FC(F)(F)c1ccc(Cl)c(N/N=C/c2ccc(N3CCOCC3)s2)c1 | -21 | 0 | 3 | -2 | 6 | -7 | · | ·
CCc1nnc(NC(=O)c2ccc(Cl)nc2)s1 | 13 | -4 | -1 | 9 | -3 | -3 | · | ·
O=C(O[C@@H]1OC2COC(=O)c3cc(O)c(O)c(O)c3-c3c(cc(O)c(O)c3O)C(=O)O[C@@H]([C@H]1O)[C@@H]2O)c1cc(O)c(O)c(O)c1 | 33* | -14 | -67* | 91* | 62* | 16 | 74* | 87*
CC(C)CNC(=O)NC(=O)COc1ncnc2sccc12 | -4 | 0 | -2 | 54* | 14 | 7 | 9 | 14
COc1cc(-c2nc3ccccn3c2/N=C/c2cccc(OC)c2O)ccc1O | 4 | -13 | -1 | -3 | -4 | -1 | · | ·
COCCNc1nnc(SCC(=O)NNC(=O)c2ccc([N+](=O)[O-])cc2)s1 | 0 | · | -19 | 75* | -1 | 5 | -3 | 7
O=C(O)c1ccc(-n2cccc2/C=N\NC(=O)c2cc3cc(Br)ccc3o2)cc1 | -9 | 34 | -3 | 62* | 21 | -1 | 24 | 57*
COC(=O)c1ccccc1NC(=O)CNC(=O)c1ccc(OC)c(OC)c1 | 4 | -8 | 0 | 1 | 5 | -2 | · | ·
COc1ccccc1OCC(=O)N/N=C/C=C/c1ccc([N+](=O)[O-])o1 | -5 | -1 | 0 | 41* | 19 | -5 | 6 | 18
CC(=O)NNc1cc(N2CCOCC2)nc(N2CCOCC2)n1 | -14 | -8 | 4 | -7 | 0 | -30 | · | ·
CCOC(=O)c1c(NC(=O)CN2C(=O)C(=O)N(C(C)C)C2=O)sc(C)c1CC | -17 | · | · | 2 | 1 | 7 | · | ·
NS(=O)(=O)c1ccc(CNC(=O)c2cc(-c3cccnc3)nc3ccc(Br)cc23)cc1 | -4 | · | 4 | 51* | 3 | 7 | 5 | -3
O=C(/C=C/c1ccco1)NC(=S)Nc1ccc(C(=O)O)cc1 | -23 | · | -32* | 67* | 34* | 13 | 26 | 39
CC(C)NC(=O)C1(C)CCN1C(=O)c1c(F)cccc1F (centres undefined) | 2 | · | · | · | · | · | · | ·
Cc1ccc(-c2ccc(/C=C(\C#N)C(=O)Nc3cc(C)nn3-c3ccccc3)o2)cc1 | · | 120* | ? | + | 123* | 120* | + | +
COc1ccc(C(=O)N/N=C(\C)c2ccc3c(c2)C2C=CCC2C(c2ccccc2)N3)cc1 (centres undefined) | 5 | -4 | · | 56* | 30 | -1 | 5 | -1
